Laboratory results reported in PMC9838217, “Structure of SALL4 zinc finger domain reveals link between AT-rich DNA binding and Okihiro syndrome”.
Positions count from the first letter of the chain named.

Columns and labels:
Assay in all cases: HT-SELEX; high values mean tight binding
Settings in all cases: protein: recombinant; vector His6-GST; dsDNA, one strand shown
SALL4 ZFC4 WT (HT-SELEX) = target: T1, SALL4 ZFC4 WT (HT-SELEX) (Mus musculus, UniProt Q8BX22 870-940)
T1 sequence: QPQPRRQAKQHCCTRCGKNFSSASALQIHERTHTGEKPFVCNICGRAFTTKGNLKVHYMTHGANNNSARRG
Outline: (§1)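 Up to 6 cycles of selection were run in triplicate. In each, purified recombinant mouse SALL4 zinc finger cluster 4 (residues 870–940, 1 µg) was incubated with library DNA (1.5 µg first cycle, 200 ng later) in 100 µl of 10 mM Tris–HCl pH 7.5, 50 mM NaCl, poly(dI-dC), DTT for 10 min at room temperature, then complexes were captured on Ni2+ beads, washed and PCR-amplified; final pools were MiSeq-sequenced and scanned for 6-mers. Binding signal is each canonical k-mer's read fraction as fold change versus the initial random library.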

[1] = target: T2, SALL4 ZFC4 R900W (HT-SELEX) (Mus musculus, UniProt Q8BX22 870-940, R900W)
T2 sequence: T1 sequence with R31W
Outline: as §1

[2] = target: T3, SALL4 ZFC4 G921D (HT-SELEX) (Mus musculus, UniProt Q8BX22 870-940, G921D)
T3 sequence: T1 sequence with G52D
Outline: as §1

Row | Sequence | binding signal (SALL4 ZFC4 WT (HT-SELEX)) [fold-change vs cycle 0] | binding signal [1] [fold-change vs cycle 0] | binding signal [2] [fold-change vs cycle 0]
1 | AGGGAG | 0.59 ± 0.0373 | 0.667 ± 0.0517 | 0.737 ± 0.0368
2 | GCATGA | 0.7 ± 0.0187 | 0.753 ± 0.0226 | 0.824 ± 0.0395
3 | CCTAAG | 0.941 ± 0.0158 | 1.05 ± 0.0579 | 1.05 ± 0.0419
4 | ACTAAG | 1.42 ± 0.0426 | 1.61 ± 0.0315 | 1.45 ± 0.0661
5 | ATGCAT | 1.33 ± 0.0832 | 1.27 ± 0.0798 | 1.26 ± 0.0876
6 | AAGCAT | 1.23 ± 0.027 | 1.26 ± 0.0143 | 1.273 ± 0.011
7 | AAAACG | 0.821 ± 0.0591 | 0.931 ± 0.0404 | 0.972 ± 0.016
8 | AGCTTA | 1.21 ± 0.0616 | 1.28 ± 0.0778 | 1.27 ± 0.0883
9 | CTTGCA | 0.697 ± 0.0262 | 0.7756 ± 0.00768 | 0.856 ± 0.0345
10 | ATTTTG | 1.66 ± 0.083 | 1.5 ± 0.0395 | 1.44 ± 0.0553
11 | TACAAA | 1.84 ± 0.0971 | 1.82 ± 0.0757 | 1.67 ± 0.0747
12 | AGTTAC | 1.44 ± 0.0411 | 1.56 ± 0.0396 | 1.49 ± 0.117
13 | CTATCC | 0.843 ± 0.0485 | 0.98 ± 0.0213 | 0.977 ± 0.0393
14 | AATCAT | 2.57 ± 0.14 | 2.12 ± 0.0633 | 1.93 ± 0.164
15 | ACAAGA | 1.29 ± 0.0493 | 1.52 ± 0.0767 | 1.39 ± 0.105
16 | GTCTCA | 0.736 ± 0.016 | 0.879 ± 0.00912 | 0.938 ± 0.0386
17 | CTAACC | 0.863 ± 0.0299 | 0.983 ± 0.0562 | 1.01 ± 0.0396
18 | CACCAA | 0.692 ± 0.0333 | 0.776 ± 0.0234 | 0.859 ± 0.0335
19 | GACTCA | 0.768 ± 0.0401 | 0.889 ± 0.022 | 0.937 ± 0.0191
20 | ACGTCA | 0.686 ± 0.00954 | 0.776 ± 0.0221 | 0.847 ± 0.0153
21 | TCTACA | 1.24 ± 0.0179 | 1.33 ± 0.0358 | 1.29 ± 0.0644
22 | GAAACA | 1.23 ± 0.0252 | 1.33 ± 0.0252 | 1.29 ± 0.046
23 | ATCCAC | 0.828 ± 0.0223 | 0.953 ± 0.0135 | 0.986 ± 0.0515
24 | CCTTAC | 0.944 ± 0.0541 | 1.06 ± 0.0559 | 1.04 ± 0.0333
25 | CTTTAA | 1.84 ± 0.0654 | 1.95 ± 0.0889 | 1.69 ± 0.149
26 | GTCAAC | 0.711 ± 0.0163 | 0.867 ± 0.00955 | 0.934 ± 0.0287
27 | CTGATA | 1.39 ± 0.0802 | 1.44 ± 0.0817 | 1.36 ± 0.068
28 | AAAGTA | 1.92 ± 0.0856 | 1.98 ± 0.162 | 1.73 ± 0.169
29 | GGAAAC | 0.775 ± 0.0365 | 0.874 ± 0.0459 | 0.9097 ± 0.00842
30 | ATGCCA | 0.517 ± 0.0281 | 0.565 ± 0.0177 | 0.695 ± 0.0326
